Assay [1] is described as follows: qHTS assay to identify small molecule antagonists of the sonic hedgehog signaling (Shh) pathway (AID 1259369; calls by dose curve; further: nearly all actives have a fitted effect of over 45% in size). The procedure, abridged: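 Gli1 transcriptional reporter (firefly Luc) in NIH/3T3 background, conditioned-medium activated. 24hr exposure, luminescence endpoint.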
A general note: In qHTS, concentration-response curves come from the screen itself.

Assay [2] is described as follows: qHTS assay to identify small molecule agonists of the androgen receptor (AR) signaling pathway in the presence of an antagonist - cell viability counter screen (AID 1259379).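 Further: MDA-kb2 human breast cancer cells carrying an MMTV luciferase reporter; series mostly up to about 92 µM; nearly all actives have a fitted effect of over 25% in size.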 The gist of the method:
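Counter screen for cell viability run in parallel with the AR agonist-mode luciferase assay. MDA-kb2 cells were co-treated with nilutamide (3.0uM final) and compounds, then incubated 16 hr at 37C, and CellTiter-Fluor fluorescence was measured.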

Assay [3] deals with Androgen receptor (Homo sapiens) (UniProt P10275). The assay is described as follows: qHTS assay to identify small molecule agonists of the androgen receptor (AR) signaling pathway in the presence of an antagonist (AID 1259381; calls by dose curve; further: nearly all actives have a fitted effect of over 15% in size). The gist of the method:
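AR antagonist background: nilutamide 3.0uM final. Cell line: MDA-kb2, MMTV-driven luciferase, responsive to both AR and GR. Exposure 16hr, 37C, no CO2; ONE-Glo luminescence.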

Assay [4] addresses Estrogen receptor (Homo sapiens) (UniProt P03372). The assay can be described thus: qHTS assay to identify small molecule agonists of the estrogen receptor alpha (ER-alpha) signaling pathway in the presence of an antagonist (AID 1259383; calls by dose curve; further: top concentration of the series differs between compounds; nearly all actives have a fitted effect of over 15% in size). The procedure, abridged: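 ER-alpha agonism measured under antagonist challenge: 10.0nM ICI-182,780 (final) plus compound, 15 concentrations, 22hr, VM7Luc4E2 ERE-luciferase cells. Read by luminescence.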

Assay [5] can be described thus: qHTS assay to identify small molecule agonists or antagonists of the thyroid stimulating hormone receptor (TSHR) signaling pathway - wild type cell line counter screen (AID 1259384; calls by dose curve). The gist of the method: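 Wild-type Hek293 cells, 800/well, 18 h at 37C, then compound with Ro20-1724 for 30 min RT. cAMP by HTRF (cAMP-d2/anti-cAMP cryptate), 1 h RT, fluorescence read. 15 concentrations, triplicates.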

The nature of assay [6]: qHTS assay to identify small molecule agonists of the estrogen receptor alpha (ER-alpha) signaling pathway in the presence of an antagonist - cell viability counter screen (AID 1259386).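 Further: series mostly up to about 92 µM; cells exposed to compounds for 22 h at 37 °C before the viability read; nearly all actives have a fitted effect of over 30% in size.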 The procedure, abridged:
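Steps: 5-day stripped-FBS culture; seed and incubate 24hr; add ICI-182,780 (10.0nM final); pin 15-point compound titration; incubate 22hr at 37C; add CellTiter-Fluor at 21hr; read fluorescence.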

Assay [7] deals with Progesterone receptor (Homo sapiens) (UniProt P06401). The assay is described as follows: qHTS assay to identify small molecule agonists of the progesterone receptor (PR) signaling pathway (AID 1346784; calls by dose curve; further: nearly all actives have a fitted effect of over 30% in size). The procedure, abridged:
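Cells (PR-UAS-bla HEK 293T, GripTite) were plated in assay medium containing 2% charcoal-stripped FBS and incubated 6 hr. Test compounds in DMSO were added for 16 hr at 37C. FRET substrate was then loaded for 2 hr at room temperature before fluorescence reading.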

The nature of assay [8]: qHTS assay to identify small molecule antagonists of the progesterone receptor (PR) signaling pathway - cell viability counter screen (AID 1346798). Further: series mostly up to about 92 µM; nearly all actives have a fitted effect of over 50% in size. The gist of the method: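 Counter screen for cytotoxicity: viability of PR-UAS-bla HEK293T cells was measured with CellTiter-Glo luminescence following 16 hr compound exposure in the presence of R5020.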
A short description of assay [9]: qHTS assay to identify small molecule agonists of the progesterone receptor (PR) signaling pathway - cell viability counter screen (AID 1346799; calls by dose curve; further: nearly all actives have a fitted effect of over 45% in size). The gist of the method:
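Cells (PR-UAS-bla HEK293T) are plated at 3,000/well in 2% charcoal-stripped FBS medium, rested 6 hr, dosed and incubated 16 hr at 37C. CellTiter-Glo is then added and luminescence measured after 30 min at room temperature.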

The nature of assay [10]: qHTS assay to identify small molecule antagonists of the TGF-beta/Smad signaling pathway - cell viability counter screen (AID 1346824). Further: nearly all actives have a fitted effect of over 50% in size. The gist of the method: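 SBE-bla HEK 293T cells, incubated overnight, then compound plus 0.25 ng/mL TGF-beta1 (stock added) for 5 hr at 37 C. Viability was read in the same wells by CellTiter-Glo luminescence after 30 min at room temperature.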

The nature of assay [11]: qHTS assay to identify small molecule agonists of the TGF-beta/Smad signaling pathway - cell viability counter screen (AID 1346829). Further: top concentration of the series differs between compounds; nearly all actives have a fitted effect of over 45% in size. The gist of the method: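 Tox21 qHTS format: SBE-bla HEK 293T cells treated with DMSO-dissolved compounds for 5 hr; CellTiter-Glo luminescence after 30 min at room temperature.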
Assay [12] can be described thus: qHTS assay to identify small molecule agonists of the sonic hedgehog signaling (Shh) pathway (AID 1259368; calls by dose curve;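 further: NIH/3T3-derived 3T3Gli1-Luc cells carrying a stable Gli1-driven firefly luciferase reporter; series mostly up to about 92 µM; nearly all actives have a fitted effect of over 15% in size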). The procedure, abridged: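 Stable NIH/3T3 Gli1-Luc reporter clone; 24 hr cpd exposure after a 4 hr settling period; luminescence endpoint.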
The nature of assay [13]: qHTS assay to identify small molecule agonists of the estrogen receptor beta (ER-beta) signaling pathway - cell viability counter screen (AID 1259380). Further: nearly all actives have a fitted effect of over 30% in size. The procedure, abridged: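 In this qHTS counter screen, HEK293T cells carrying an ER-beta/UAS beta-lactamase reporter, grown in 2% charcoal-stripped FBS, received compound for 16 hr; ATP-based CellTiter-Glo luminescence was then read after 30 min at room temperature.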

A short description of assay [14]: qHTS assay to identify small molecule antagonists of the estrogen receptor beta (ER-beta) signaling pathway - cell viability counter screen (AID 1259382). Further: series mostly up to about 92 µM; nearly all actives have a fitted effect of over 55% in size. The procedure, abridged: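 HEK293T ER-beta-UAS-bla, 2% charcoal-stripped FBS; compounds + 1nM E2 16 hr 37C; CellTiter-Glo luminescence, 30 min RT.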
Assay [15] concerns the target Thyrotropin receptor (Homo sapiens) (UniProt P16473). The assay is described as follows: qHTS assay to identify small molecule antagonists of the thyroid stimulating hormone receptor (TSHR) signaling pathway (AID 1259385; calls by dose curve; further: nearly all actives have a fitted effect of over 20% in size). The gist of the method: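 TSHR-HEK293 cells (800/well) plated 18 h, then compounds with Ro20-1724 and TSH at 1.5 ng/mL final, 30 min at room temperature. cAMP quantified by HTRF (cAMP-d2/anti-cAMP-cryptate, 1 h); 15 concentrations in triplicate.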

Assay [16] deals with Progesterone receptor (Homo sapiens) (UniProt P06401). The assay is described as follows: qHTS assay to identify small molecule antagonists of the progesterone receptor (PR) signaling pathway (AID 1346795; active means well fitted inhibition curve with a large enough effect in the signal ratio in the repeat runs, not every such curve was filed as active; the % refers to the signal ratio; further: potency means the concentration at half of the fitted maximal effect). The procedure, abridged: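 Antagonist mode: compounds tested against 1 nM (final) promegestone stimulation in HEK293T cells expressing PR-UAS-bla reporter, 16 hr at 37C, 5% CO2; beta-lactamase activity detected via B/G FRET substrate after 2 hr at room temperature.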
Chain of Progesterone receptor (Homo sapiens) (P06401 whole entry, looked up): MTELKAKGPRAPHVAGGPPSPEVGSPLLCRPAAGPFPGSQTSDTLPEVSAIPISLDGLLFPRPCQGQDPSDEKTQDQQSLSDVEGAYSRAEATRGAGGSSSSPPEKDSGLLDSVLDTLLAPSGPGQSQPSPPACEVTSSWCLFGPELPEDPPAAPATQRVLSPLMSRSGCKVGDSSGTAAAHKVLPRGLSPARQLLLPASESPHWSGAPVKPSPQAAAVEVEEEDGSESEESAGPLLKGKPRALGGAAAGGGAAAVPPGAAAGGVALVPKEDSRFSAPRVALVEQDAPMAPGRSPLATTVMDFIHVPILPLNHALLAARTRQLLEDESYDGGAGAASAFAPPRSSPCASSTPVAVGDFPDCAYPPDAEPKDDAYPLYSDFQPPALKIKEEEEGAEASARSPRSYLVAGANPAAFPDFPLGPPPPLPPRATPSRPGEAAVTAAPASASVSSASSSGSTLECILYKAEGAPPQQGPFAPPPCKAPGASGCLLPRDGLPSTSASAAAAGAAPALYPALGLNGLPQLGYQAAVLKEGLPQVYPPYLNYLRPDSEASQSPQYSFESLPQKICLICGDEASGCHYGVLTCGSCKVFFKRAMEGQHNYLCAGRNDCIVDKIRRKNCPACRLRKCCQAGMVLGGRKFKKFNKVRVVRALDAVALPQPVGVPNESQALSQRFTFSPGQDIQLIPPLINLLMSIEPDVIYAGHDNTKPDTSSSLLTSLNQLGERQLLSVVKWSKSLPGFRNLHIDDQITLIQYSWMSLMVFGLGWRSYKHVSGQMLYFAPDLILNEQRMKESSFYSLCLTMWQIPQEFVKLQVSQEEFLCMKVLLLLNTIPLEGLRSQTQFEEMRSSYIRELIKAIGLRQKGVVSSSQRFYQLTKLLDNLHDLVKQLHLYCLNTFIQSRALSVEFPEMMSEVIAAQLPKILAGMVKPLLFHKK

Assay [17] in a line: qHTS assay to identify small molecule agonists of the TGF-beta/Smad signaling pathway (AID 1346859; active means well fitted activation curve with a large enough effect in the signal ratio in the repeat runs, not every such curve was filed as active; the % refers to the signal ratio; further: series mostly up to about 77 µM). The gist of the method:
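Reporter line: HEK 293T with stably integrated SBE-controlled beta-lactamase. Compound exposure lasts 5 hr at 37 C and 5% CO2; substrate loading follows for 2 hr at room temperature, with emission read at 460 and 530 nm.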

Assay [18] has as its target Thyrotropin-releasing hormone receptor (Homo sapiens) (UniProt P34981). The assay can be described thus: qHTS assay to identify small molecule antagonists of the thyrotropin-releasing hormone receptor (TRHR) signaling pathway (AID 1346877; active means well fitted inhibition curve with a large enough effect in the repeat runs, not every such curve was filed as active; further: series mostly up to about 51 µM). The procedure, abridged:
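Human TRHR in HEK293 cells; inhibition of the intracellular calcium rise triggered by 1 nM TRH was followed by fluorescence over 3 min. Compounds were run at 15 concentrations, three replicates each.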

In assay [19] the target is Estrogen receptor beta (Homo sapiens) (UniProt Q92731). The assay can be described thus: qHTS assay to identify small molecule agonists of the estrogen receptor beta (ER-beta) signaling pathway (AID 1259377; active means well fitted activation curve with a large enough effect in the signal ratio in the repeat runs, not every such curve was filed as active; the % refers to the signal ratio). The gist of the method:
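Agonist mode cell assay in GripTite HEK293T cells expressing an ER-beta fusion that drives beta-lactamase from an Upstream Activator Sequence; 16 hr compound exposure at 37C, then 2 h LiveBLAzer B/G FRET substrate at room temperature, fluorescence read-out.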

Assay [20] has the same target. The assay can be described thus: qHTS assay to identify small molecule antagonists of the estrogen receptor beta (ER-beta) signaling pathway (AID 1259378; active means well fitted inhibition curve with a large enough effect in the signal ratio in the repeat runs, not every such curve was filed as active; the % refers to the signal ratio). The procedure, abridged: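 ER-beta-UAS-bla HEK293T cells in 2% charcoal-stripped FBS medium treated with compound plus 1nM final 17-beta-estradiol for 16 hr at 37C. Beta-lactamase reporter read by FRET substrate fluorescence after 2 hours at room temperature.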

Molecules are shown by their SMILES. Results filed as inconclusive are left out. The source made the active and inactive calls. Unless noted, the call rests on the fitted dose curve; in most records, active means well fitted curve in the direction sought with a large enough effect in the repeat runs; inconclusive means weak or mixed curves; inactive means no such curve, though single readings can be large; an effect the other way counts as inactive or inconclusive.

The values that follow come from PubChem BioAssay (Tox21).

Chain of Estrogen receptor beta (Homo sapiens) (Q92731 whole entry, looked up, the tested form may be a part): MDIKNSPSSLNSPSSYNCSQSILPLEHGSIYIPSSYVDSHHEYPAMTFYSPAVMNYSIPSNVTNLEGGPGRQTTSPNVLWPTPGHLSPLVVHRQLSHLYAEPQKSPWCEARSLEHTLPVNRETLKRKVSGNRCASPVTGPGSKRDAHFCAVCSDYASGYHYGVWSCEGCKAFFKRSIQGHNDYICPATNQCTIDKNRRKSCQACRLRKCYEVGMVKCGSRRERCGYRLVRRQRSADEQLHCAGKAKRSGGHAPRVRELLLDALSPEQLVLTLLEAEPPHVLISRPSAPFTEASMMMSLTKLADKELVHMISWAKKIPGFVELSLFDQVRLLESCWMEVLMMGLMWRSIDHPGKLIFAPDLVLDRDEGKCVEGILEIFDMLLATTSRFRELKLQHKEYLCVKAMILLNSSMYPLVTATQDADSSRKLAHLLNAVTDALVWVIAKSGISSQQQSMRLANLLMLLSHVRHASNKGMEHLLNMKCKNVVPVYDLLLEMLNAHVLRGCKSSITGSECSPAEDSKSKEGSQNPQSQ
Chain of Estrogen receptor (Homo sapiens) (P03372 whole entry, looked up): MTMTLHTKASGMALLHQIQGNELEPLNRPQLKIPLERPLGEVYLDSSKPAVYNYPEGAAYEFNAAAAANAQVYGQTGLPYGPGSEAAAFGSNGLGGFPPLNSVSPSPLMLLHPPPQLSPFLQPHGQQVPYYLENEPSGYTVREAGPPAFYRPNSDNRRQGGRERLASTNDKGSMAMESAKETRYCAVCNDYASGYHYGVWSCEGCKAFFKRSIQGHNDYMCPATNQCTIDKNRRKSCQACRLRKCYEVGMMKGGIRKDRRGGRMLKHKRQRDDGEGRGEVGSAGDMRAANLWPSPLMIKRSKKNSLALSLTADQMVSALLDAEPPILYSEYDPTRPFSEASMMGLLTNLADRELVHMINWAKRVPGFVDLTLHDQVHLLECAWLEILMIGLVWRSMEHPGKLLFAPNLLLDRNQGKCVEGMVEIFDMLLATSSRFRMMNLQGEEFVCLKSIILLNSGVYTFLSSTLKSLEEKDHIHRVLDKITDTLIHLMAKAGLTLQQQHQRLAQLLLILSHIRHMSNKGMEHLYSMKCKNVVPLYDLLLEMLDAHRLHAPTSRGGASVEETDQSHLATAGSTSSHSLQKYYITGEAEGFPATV
Chain of Thyrotropin-releasing hormone receptor (Homo sapiens) (P34981 whole entry, looked up): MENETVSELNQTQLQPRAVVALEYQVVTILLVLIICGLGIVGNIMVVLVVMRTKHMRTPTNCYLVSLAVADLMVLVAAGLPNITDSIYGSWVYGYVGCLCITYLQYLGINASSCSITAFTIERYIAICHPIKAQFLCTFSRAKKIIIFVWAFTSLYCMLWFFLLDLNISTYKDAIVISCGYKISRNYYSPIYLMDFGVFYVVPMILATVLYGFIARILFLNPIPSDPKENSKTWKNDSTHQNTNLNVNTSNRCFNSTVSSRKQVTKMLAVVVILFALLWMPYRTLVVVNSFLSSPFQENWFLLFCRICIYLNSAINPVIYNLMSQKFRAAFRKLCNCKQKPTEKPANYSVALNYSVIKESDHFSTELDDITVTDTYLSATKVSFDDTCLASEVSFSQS
Chain of Thyrotropin receptor (Homo sapiens) (P16473 whole entry, looked up): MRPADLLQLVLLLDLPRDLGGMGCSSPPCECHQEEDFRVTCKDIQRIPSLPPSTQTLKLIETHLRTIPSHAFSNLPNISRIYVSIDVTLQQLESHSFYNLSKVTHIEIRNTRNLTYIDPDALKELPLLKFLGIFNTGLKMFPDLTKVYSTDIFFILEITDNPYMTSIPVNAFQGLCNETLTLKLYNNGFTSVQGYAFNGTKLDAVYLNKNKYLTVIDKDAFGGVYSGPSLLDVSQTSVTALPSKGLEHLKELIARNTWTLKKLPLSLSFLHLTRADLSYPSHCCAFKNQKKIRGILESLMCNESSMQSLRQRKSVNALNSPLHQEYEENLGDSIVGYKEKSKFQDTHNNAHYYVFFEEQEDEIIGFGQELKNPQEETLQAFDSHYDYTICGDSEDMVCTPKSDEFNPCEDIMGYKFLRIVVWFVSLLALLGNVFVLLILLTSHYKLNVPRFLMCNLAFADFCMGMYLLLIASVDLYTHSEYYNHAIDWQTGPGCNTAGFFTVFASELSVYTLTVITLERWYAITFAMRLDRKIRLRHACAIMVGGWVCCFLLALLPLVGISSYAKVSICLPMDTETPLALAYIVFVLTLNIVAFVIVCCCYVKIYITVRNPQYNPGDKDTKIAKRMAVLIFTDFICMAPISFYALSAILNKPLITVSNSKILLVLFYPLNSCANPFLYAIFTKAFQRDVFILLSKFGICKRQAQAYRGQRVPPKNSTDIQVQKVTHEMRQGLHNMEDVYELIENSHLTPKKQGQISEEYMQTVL
Chain of Androgen receptor (Homo sapiens) (P10275 whole entry, looked up): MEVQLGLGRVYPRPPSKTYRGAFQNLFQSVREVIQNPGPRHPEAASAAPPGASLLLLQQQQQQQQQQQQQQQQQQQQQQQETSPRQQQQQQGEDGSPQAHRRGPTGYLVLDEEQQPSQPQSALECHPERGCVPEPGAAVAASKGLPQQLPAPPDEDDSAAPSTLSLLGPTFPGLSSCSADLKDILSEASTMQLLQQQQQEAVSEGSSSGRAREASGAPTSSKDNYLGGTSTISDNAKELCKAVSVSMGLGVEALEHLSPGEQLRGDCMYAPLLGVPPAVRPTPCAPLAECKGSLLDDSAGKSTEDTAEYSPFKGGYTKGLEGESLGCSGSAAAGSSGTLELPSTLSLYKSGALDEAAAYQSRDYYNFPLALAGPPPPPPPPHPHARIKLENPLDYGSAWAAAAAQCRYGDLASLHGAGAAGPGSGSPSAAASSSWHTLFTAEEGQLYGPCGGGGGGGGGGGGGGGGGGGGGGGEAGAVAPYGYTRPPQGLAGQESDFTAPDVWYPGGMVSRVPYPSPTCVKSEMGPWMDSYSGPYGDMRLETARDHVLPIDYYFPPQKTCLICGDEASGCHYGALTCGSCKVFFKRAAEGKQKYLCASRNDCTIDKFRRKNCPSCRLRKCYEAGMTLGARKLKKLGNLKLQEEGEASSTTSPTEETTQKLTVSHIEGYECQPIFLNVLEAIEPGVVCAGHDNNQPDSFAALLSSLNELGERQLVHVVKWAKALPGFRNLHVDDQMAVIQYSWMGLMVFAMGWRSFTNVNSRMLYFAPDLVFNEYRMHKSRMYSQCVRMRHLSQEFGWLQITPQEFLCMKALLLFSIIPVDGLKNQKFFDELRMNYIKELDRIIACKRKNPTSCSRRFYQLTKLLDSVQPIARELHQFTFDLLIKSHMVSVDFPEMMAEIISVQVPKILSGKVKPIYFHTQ

`Cc1nc(-c2ccc(OCC(C)C)c(C#N)c2)sc1C(=O)O`: the Potency result in assay [1], in [2], in assay [3], in [4], in assay [7] and in assay [8] was “inactive” in each case. In [9], the Potency entry is “inactive”. Moreover, the compound was called inactive in [5], in assay [6], in [10] and in assay [11].
With `CC(=O)O[C@H](CC(=O)[O-])C[N+](C)(C)C`, the Potency entry in assay [12], in assay [13], in [14], in assay [4], in assay [15] and in assay [16] was “inactive” in each case. Moreover, the Potency entry in [8] and in assay [9] was “inactive” in each case. The outcome in [6], in [10], in assay [11], in assay [17] and in assay [18] was inactive.
Take `O=C(O)Cc1cc(I)c(Oc2cc(I)c(O)c(I)c2)c(I)c1`: the Potency result in assay [12], in [2], in assay [4] and in assay [8] was “inactive” each time. For the same compound, the result in [19], in assay [6], in assay [10], in assay [11] and in [17] was inactive. For the same compound, the Potency in assay [16] is 18.9 µM (active).
As to `O=S(=O)(c1cccc2cnccc12)N1CCCNCC1`, the Potency result in assay [12], in assay [20], in assay [2], in [14], in assay [4] and in assay [15] was “inactive” throughout. Further, the Potency entry in assay [7], in assay [8] and in assay [9] was “inactive” in each case. The compound was classed as inactive in assay [5], in [6], in assay [10], in assay [11], in [17] and in assay [18].
With `CCOC(=O)Cn1c(=O)sc2cccc(Cl)c21`, the Potency entry in [12], in assay [20], in assay [14], in [4], in assay [15] and in assay [7] was “inactive” each time. Also, the Potency result in assay [8] and in assay [9] was “inactive” throughout. The result in [19], in assay [6], in assay [10], in assay [11], in assay [17] and in assay [18] was inactive.
Regarding `OCC(O)[C@@H](O)[C@H](O)[C@H](O)CO[C@H]1O[C@H](CO)[C@@H](O)[C@H](O)[C@H]1O` (some centres undefined), the Potency result in [12], in assay [20], in assay [2], in [13], in assay [15] and in assay [16] was “inactive” throughout. Besides, the Potency entry in assay [8] and in [9] was “inactive” in each case. Further, the result in assay [5], in [6], in assay [10], in [17] and in assay [18] was inactive.
On to `NC(CS)C(=O)O` (centres undefined), for which the Potency entry in assay [12], in assay [2], in assay [13], in assay [14], in [15] and in assay [7] was “inactive” in each case. For the same compound, the Potency entry in assay [16], in assay [8] and in [9] was “inactive” in each case. For the same compound, the compound was classed as inactive in assay [5], in assay [6], in assay [10], in assay [11] and in [17].
As to `CC/C=C\C#N`, the Potency result in [12], in assay [20], in [13], in [4], in assay [15] and in assay [7] was “inactive” each time. Moreover, the Potency result in [16], in assay [8] and in assay [9] was “inactive” in each case. The result in [6], in [10], in assay [11], in [17] and in assay [18] was inactive.
